From the supplement of paper PMC10681739

Target: T1, ETS1 (UniProt P14921)
T1 sequence: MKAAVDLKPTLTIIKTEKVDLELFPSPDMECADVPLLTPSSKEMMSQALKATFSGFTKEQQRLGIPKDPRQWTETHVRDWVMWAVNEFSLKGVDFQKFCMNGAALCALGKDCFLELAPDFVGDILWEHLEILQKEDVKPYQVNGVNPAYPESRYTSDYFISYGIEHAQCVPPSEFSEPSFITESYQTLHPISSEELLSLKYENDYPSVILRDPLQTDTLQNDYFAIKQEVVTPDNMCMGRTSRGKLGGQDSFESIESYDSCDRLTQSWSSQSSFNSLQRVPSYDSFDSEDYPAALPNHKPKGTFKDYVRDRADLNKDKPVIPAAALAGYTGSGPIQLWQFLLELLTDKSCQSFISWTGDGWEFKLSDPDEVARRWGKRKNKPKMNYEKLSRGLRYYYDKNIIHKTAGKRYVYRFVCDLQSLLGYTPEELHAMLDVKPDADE
Experiment: ETS1 binding intensity (PBM fluorescence), ETS1 alone (arbitrary fluorescence units); higher = stronger binding
Settings: ETS1 concentration 1 nM; RUNX1 concentration 0 nM
Method: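 Cooperative genomic-context PBM: 36-bp genomic probes with neighbouring ETS1 and RUNX1 sites, double-stranded on Agilent 4x180k arrays. Full-length recombinant human ETS1 (1 nM) was incubated alone or with RUNX1 (25 nM) and detected with anti-ETS1 antibody plus Alexa488 secondary. Value is the median fluorescence intensity over 4 replicate spots; the ETS1+RUNX1 data were normalised to the ETS1-only data using probes without RUNX1 sites. The 36-bp variable region sits on the array probe with constant linker/primer flanks that are not printed.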

First: GTTTCAGTATTTCCTGGTGCGGCGTACCACACCTAC
Second: TGCATGTGCAGCAGAGGAAACCACAAGTTATTCCCT
The ETS1 binding intensity of the first is higher: 620 for the first, 557 for the second.

Compared with CCGGTCCTGACCGGAAGCGGTAACCGTCACTCCTTC, CTTGTGCCTACATCCTGTAGCTGTGGTTTAGGGACG is lower in ETS1 binding intensity: 21100 for the first, 1420 for the second.

First: CCGGGAGGGACGGAGGATGTGTGGTTCTGTCTCCTT
Second: AACCTCCGACTTCCGGCCGCGCAGCGGTGGGCTGAG
The ETS1 binding intensity of the first is lower: 673 for the first, 3900 for the second.

First: TGTGTCACTTCCCTATCTGTTGCGGTTGTTCACTCC
Second: AGAGGCAGCTTCCGGAGACTGCTCTGTGGCCAGTTT
The ETS1 binding intensity of the first is lower: 409 for the first, 794 for the second.

First: GTCACCATTTCCGGGCCTCCGCGGTGTCCCCACCCC
Second: ACGTCTGTTTCCTGTGATTGAAACCGCAAGAAGAAG
The ETS1 binding intensity of the first is higher: 2560 for the first, 783 for the second.

Going from GCTCGGAAATACCAATATTGGGCTGTGGTATTTGAA to TGGACGTAACACTCAGGAAGTGGTCAACCTTGCTGC, the ETS1 binding intensity rises from 412 to 2630.

First: CAGATCTGAAAGGGAAGTGGTTTCAAGAGGGTTCTT
Second: AGGCAGGGAAGTGGCGCAGAGGAGACCACAGGACAC
The ETS1 binding intensity of the first is higher: 967 for the first, 563 for the second.

First: CCAACGAGCACTTCCGCTTCCCGCAGCTCCAGCGGC
Second: TTTTTTCCGCCTGTAGGGTCACATTGTGGTTGATTG
The ETS1 binding intensity of the first is higher: 2400 for the first, 446 for the second.

First: GGGCAGGTGCGGATGCCGAGGAGAGTGGTCACCTCG
Second: GTGTTGGGTGGCTTCCTGCGGCGTTTCCACTCTCGC
The ETS1 binding intensity of the first is lower: 449 for the first, 605 for the second.

Going from AGGCTGTGGCGGAAGTGGTCGCGTTACCGCTTGTTT to AACTAAGTGCAGGGGAAGTTGTGGTTATTTTTTACC, the ETS1 binding intensity falls from 6340 to 657.

Going from CCTGCCTGAGGCAGGAAGCCGCAGCTGAGGGACGGC to TCCGGAAATAGATAATATCTAGTTAAACCTCAAAAT, the ETS1 binding intensity falls from 2980 to 1540.

Going from CCCTCTCTTCTTCCTCCCCCACCACAAAAGTCACAG to CTCTTCCTGCCTGTCCGTGGCTGGTGTGGTTTGCGT, the ETS1 binding intensity falls from 550 to 457.

First: CCTCTTGCTGCCTCTTCCTGTGGTCTTTTCTCTGTC
Second: GCTTTTCCGCTCCCAGAGTGCCCCGCCCACAGTTCA
The ETS1 binding intensity of the first is higher: 737 for the first, 477 for the second.

Going from GGGCGCGACTTCCGGGGCGGCGGTTGCATCAGATTC to AACAGACAGGATGTGGCCTCTGCCAAAACCACCATC, the ETS1 binding intensity rises from 1580 to 3250.

Compared with AATGATTACCTAACAGGAAAACCACATTGGTCATTT, ACAAGGAGGAAAAGGAAATGAACCACGAATAGCAAA is higher in ETS1 binding intensity: 1150 for the first, 1220 for the second.

Compared with AGGCAAACTACAGGAAGATCCTGCCCGCAACTTGGT, GCTGCAAGGCGGAAGCAGCGCGGTCGGACGGGCATG is higher in ETS1 binding intensity: 454 for the first, 1650 for the second.

Going from TGTGAGAAGCCGGATCCTGTGGTGACCCAGTGGCCT to GAGGCGTTTCCGCCTCCTTTTCGCGGTTGCCTTCTC, the ETS1 binding intensity rises from 409 to 639.

First: GCTGTCCGTTTCCGAGATGTTAATGCGGGATCTTGC
Second: GTTCCTAGGCAGGCAGGATGTGGCTATAAGCTACAT
The ETS1 binding intensity of the first is lower: 473 for the first, 4700 for the second.

Compared with CTGTGACACGTGCGGAAGCTGTGGTAAGTGCATCCA, TTCATCTACTTCCCGCCACACCCACAGAGAAGCCCA is lower in ETS1 binding intensity: 1130 for the first, 469 for the second.

Compared with CTCAGAGCTGCGGAAACTACAACTCCCACAAGGCTG, GTTGAAATTGAGCTTCCGTTGGTGGTTAACCCTCTG is lower in ETS1 binding intensity: 738 for the first, 648 for the second.
